# Screens: PubChem BioAssay, National Center for Advancing Translational Sciences (NCATS)
# SMN2 splice up: increases expression of the SMN2 splice variant | AID 1458 | Potency, µM (doses to about 46.1 µM), for the others: at the top dose activity change, positive = activation, usual class: activators | HEK293 SMN2-luciferase splicing reporter, luminescence, 30-36 h | 210,000 tested, 2.8% active; also: % of control where 0% means no effect; nearly all actives have a fitted effect of over 55% in size
#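 qHTS luciferase splicing reporter: luminescence rises when SMN2 exon 7 is included in transfected HEK293 cells. Compound exposure lasted 30-36 h at 37C, with 4.5 mM final sodium butyrate as control, followed by a ONE-Glo read.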
# FLuc modulator: firefly luciferase modulation, counter-screen for miR-21 project; 360,000 tested, 6.9% active; P08659; Potency, µM (highest dose often 57.5 µM), for inactives: at the highest dose activity change, negative = inhibition, most hits filed as inhibitors; purified FLuc, Km substrates, luminescence inhibition;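 also: plate controls were vehicle for no effect and reference inhibitor for full effect; nearly all actives have a fitted effect of over 55% in size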
# Target sequence (P08659 whole entry, looked up): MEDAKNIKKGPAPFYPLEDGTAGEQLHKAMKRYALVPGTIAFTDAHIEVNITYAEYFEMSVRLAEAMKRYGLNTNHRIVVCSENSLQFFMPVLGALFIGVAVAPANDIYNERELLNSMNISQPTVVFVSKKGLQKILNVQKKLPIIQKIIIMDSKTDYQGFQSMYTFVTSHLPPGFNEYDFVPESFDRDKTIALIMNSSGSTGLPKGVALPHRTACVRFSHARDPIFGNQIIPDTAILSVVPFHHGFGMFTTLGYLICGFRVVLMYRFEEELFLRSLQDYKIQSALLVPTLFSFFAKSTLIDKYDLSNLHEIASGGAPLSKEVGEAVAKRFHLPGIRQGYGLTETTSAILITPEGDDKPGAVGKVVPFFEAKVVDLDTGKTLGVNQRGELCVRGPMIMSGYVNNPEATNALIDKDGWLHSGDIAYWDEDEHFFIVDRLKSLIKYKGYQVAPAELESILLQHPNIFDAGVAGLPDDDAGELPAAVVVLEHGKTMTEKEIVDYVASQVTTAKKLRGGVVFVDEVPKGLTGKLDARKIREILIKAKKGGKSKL
#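 Purified P. pyralis luciferase (10nM final) with 10uM D-luciferin and 10uM ATP (Km levels) in 50mM Tris acetate pH 7.5, 10mM Mg acetate, 0.01% Tween-20, 0.05% BSA; qHTS 6-point titration, ~60 µM downward; luminescence read.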
# Rab9 prom act: activates the Rab9 promoter; Huh7 Rab9 promoter-luciferase reporter, luminescence, 24 h; Potency, µM (top dose mostly 9.22 µM), for the others: at the top dose activation, negative = inhibition, actives largely listed as activators; 320,000 tested, 2.8% active; AID 485297; also: % of control where 0% means no effect; nearly all actives have a fitted effect of over 60% in size
#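 Rab9 promoter-driven luciferase in stably transfected Huh7 cells; 1500 cells/well rested 2 h, exposed to compound in DMSO for 24 h at 37 °C, 5% CO2. Luminescence read 10 min after adding luciferase reagent at ambient temperature.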
# ELG1 genotox: genotoxicity induction in ELG1-luciferase HEK293T cells | HEK293T ELG1-luciferase reporter, luminescence, 16 h | Potency, µM (series often up to 46 µM), inactives show at the highest dose activity change, positive = activation, usual class: activators | 330,000 tested, 1.3% active | AID 504466; also: % of control where 0% means no effect; nearly all actives have a fitted effect of over 60% in size
#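 HEK293T cells expressing luciferase-tagged ELG1 were treated with compound or DMSO for 16 hr at 37°C. Luciferase activity was then read after 30 min with ONE-Glo at room temperature; rising signal flags genetic stress.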
# ELG1 repair inh: inhibitors of ELG1-dependent DNA repair in HEK293T cells; HEK293T ELG1-luciferase reporter, luminescence, 16 h; DNA damage induced by 5-fluorouridine; Potency, µM (titrated, usually from 46.1 µM), without a hit: at the highest dose activity change, negative = inhibition, hits mostly inhibitors; 330,000 tested, 2.3% active; also: % is scaled to controls: 0 for no effect and ±100 for the full control effect; nearly all actives have a fitted effect of over 55% in size
#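 5-Fluorouridine DNA damage + compound/DMSO, 2,000 cells/well, 16 h, 37 °C/5% CO2. ONE-Glo, 30 min RT, luminescence. Readout = decrease in reporter signal.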
# NPC1 prom act: activators of NPC1 promoter; AID 485313; 320,000 tested, 2.4% active; Huh7 NPC1 promoter luciferase reporter, 24 h; Potency, µM (titrated, usually from 9.22 µM), for the others: at the top dose activation, usual class: activators; also: % of control where 0% means no effect; nearly all actives have a fitted effect of over 60% in size
#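 Huh7 cells stably carrying NPC1 promoter–luciferase, plated in Opti-MEM with 10% FBS for 2 h, were exposed to compound in DMSO for 24 h at 37 °C; luciferase reagent was added for 10 min and luminescence read.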
# Numbers without * were called inactive; ? = inconclusive; . = no result given; [ ] = dose if it differs, or a comment. In the library only some 9.3% were active in any assay of this set; here they are far more common. Calls follow the shape of the dose curve; as a rule, active = well fitted curve in the direction sought with a large enough effect; inconclusive = small, poorly fitted or top-dose-only effect, or another doubt; inactive = no such curve, though single readings can be large; an effect the other way counts as inactive or inconclusive. Potency is read from the fitted curve at half-maximal effect.
SMILES,SMN2 splice up,FLuc modulator,Rab9 prom act,ELG1 genotox,ELG1 repair inh,NPC1 prom act
CC(C)CN1CC[C@@]2(CCCN(C(=O)Oc3ccccc3)C2)C1,-7%,.,.,.,.,.
O=C(O)Cc1ccc([N+](=O)[O-])cc1[N+](=O)[O-],5%[9.22 µM],.,.,.,.,.
CCN1CCN(c2nc3ccccc3s2)CC1,11µM*,11µM*,2µM*,?,?,2.2µM*
Cn1cccc1C(=O)OCC(=O)NCc1cccs1,.,.,.,0%,?,.
Cc1cc(C(=O)CS(=O)(=O)c2ccc(F)cc2)cc(C)c1OC(=O)N(C)C,6%,11µM*,2.8µM*,?,?,4µM*
O=C(O)c1cccc(N=Nc2c(O)[nH]c(=O)[nH]c2=O)c1,.,15µM*,27%,-2%,-2%,-4%
Nc1ccc(Cl)c(Cl)c1,4%,.,.,.,.,.
C=CCn1c(O)c(C(CC)=Nc2cc(OC)ccc2OC)c(=O)[nH]c1=O,?,8%,3%,23µM*,?,-3%
O=C(Nc1ccc2c(c1)OCCO2)c1cccn(Cc2ccccc2)c1=O,.,11µM*,.,.,.,.
NC[C@@H](O)CSP(=O)(O)O,-15%[9.22 µM],.,.,.,.,.
C#C[C@]1(O)CC[C@H]2[C@@H]3CCC4=CC(=O)CC[C@]4(C)[C@H]3CC[C@@]21C,-42%,-2%,2%,1%,11%,0%
CC[C@@]1(O)CC(O)c2c(cc3c(c2O)C(=O)c2c(O)ccc(O)c2C3=O)C1C(=O)OC (some centres not stated),-10%,.,.,.,.,.
Cc1ncc([N+](=O)[O-])n1CCN=[N+]=[N-],-11%[9.22 µM],.,.,.,.,.
CC(=O)OC(C)(C)/C=C/C(=O)C(C)(O)C1[C@H](O)C[C@@]2(C)C3CC=C4C(CC[C@@H](O)C4(C)C)[C@]3(CO)C(=O)C[C@]12C (some centres not stated),.,1%,-44%,-8%,?,-43%
Cc1c(C(=O)NCCC2=CCCCC2)oc2ccc(S(=O)(=O)N3CCC4(CC3)OCCO4)cc12,-44%,1%,-18%,-41%,?,-6%
NC(CCl)=N[C@H]1CN2CCC1CC2,9%[9.22 µM],.,.,.,.,.
Cc1cccc(N2C(=O)NC(=O)/C(=C/c3ccc(-c4ccc(C(=O)O)c(Cl)c4)o3)C2=O)c1,13%,6µM*,-2%,10%,10%,-6%
C[C@@H]1O[C@@H](O[C@H]2C[C@@H](O)[C@]3(CO)[C@H]4[C@H](O)C[C@]5(C)[C@@H](C6=CC(=O)OC6)CC[C@]5(O)[C@@H]4CC[C@]3(O)C2)[C@H](O)[C@H](O)[C@H]1O,-76%,0%,-44%[46.1 µM],-50%,0.16µM*,-37%[46.1 µM]
CN(C)C(=O)Oc1ccc2c(c1)O/C(=C\c1cccc(Cl)c1)C2=O,.,27µM*,?,13%,?,?
CN(C)C(=O)Oc1cccc(NC(=O)c2ccccc2C(F)(F)F)c1,.,-2%,-2%,-1%,-4%,-1%
Cc1oc(/N=C/c2ccc3c(c2)OCO3)c(C#N)c1C,0%,1.7µM*,13%,?,?,-3%
COc1cccc(NP(=O)(Oc2ccc(Cl)cc2)Oc2ccc(Cl)cc2)c1,-27%,-2%,-4%,-7%,21µM*,-1%
CCOc1ccc(C(=O)Nc2nnc(S(=O)(=O)N(C)Cc3ccco3)s2)cc1,.,0%,3%,0%,?,-2%
CC1=NN(c2ccc(S(=O)(=O)O)cc2C)C(=[OH+])[C@H]1N=Nc1cc(S(=O)(=O)O)ccc1C(=O)O.O.[Cr],-10%[9.22 µM],.,.,.,.,.
O=c1cc(-c2ccc(O)c(O)c2)oc2cc(O)cc(O)c12,8.9µM*,24µM*,-12%,?,?,1%
SMILES,SMN2 splice up,FLuc modulator,Rab9 prom act,ELG1 genotox,ELG1 repair inh,NPC1 prom act
CCOc1cccc(N2C(=O)/C(=C/c3ccco3)C(=O)NC2=S)c1,.,21µM*,-9%,4%,-2%,-1%
Cc1cc(C(=O)Nc2ccc(CC(=O)O)cc2)c(C)o1,.,11µM*,3%,0%,22%,-8%
Cc1cc(C=C2C(=O)N(C)C(=S)N(C)C2=O)c(C)n1C1CCCC1,-14%,2.4µM*,-9%,?,0%,0%
COC1=CC(=O)[C@]2(C=C1OC)OC[C@@H]1Oc3c(ccc4c3C=CC(C)(C)O4)C(=O)[C@@H]12,.,.,.,-12%,1.2µM*,.
CC(C)n1c(N2CCN(S(=O)(=O)c3cccc([N+](=O)[O-])c3)CC2)nc2ccccc21,.,3%,0%,-6%,23µM*,-7%
C[C@]12CC[C@@H](O)CC1CCC1C2CC[C@]2(C)C(=O)CC[C@@H]12 (some centres not stated),-3%,.,.,.,.,.
C/C(=C\C(=O)c1ccc(Br)cc1)NCc1ccccc1,-4%,24µM*,18%,?,?,1%
Cn1c(C(=O)N2CCN(c3nc4ccccc4s3)CC2)cc2sccc21,.,-4%[2.3 µM],-2%,-9%,?,-3%
Fc1cccc(F)c1-c1nc(-c2ccc(Cl)cc2)no1,.,5.4µM*,2.8µM*,?,?,4µM*
O=C1NC(=S)NC(=O)C12C(c1ccc(F)cc1)NC(=S)NC2c1ccc(F)cc1 (configuration not stated),1.6µM*,1%,1%,0%,-2%,-3%
O=C(NCCSc1c(-c2ccccc2)[nH]c2ccccc12)c1ccc(S(=O)(=O)N2CCOCC2)cc1,-42%,2%,.,.,.,.
CCN(CC)C(=O)c1ccc(NC(=O)Nc2ccccc2F)cc1,2.8µM*,1.5µM*,?,?,?,0.32µM*
O=Cc1ccc(Cl)cc1Cl,-5%,.,.,.,.,.
O=C(OCc1ccc(Cl)c(Cl)c1)c1ccccn1,-6%,15µM*,-2%,1%,-5%,-2%
CN(C)C(=O)Oc1ccc(-c2cn3cc(Cl)ccc3n2)cc1,8.9µM*,0.95µM*,0.4µM*,?,?,0.71µM*
ClCC[N+]12CC[N+](CCCl)(CC1)C2 (tested in a mixture with another compound),14%[9.22 µM],.,.,.,.,.
O=P(Nc1ccccc1)(Nc1ccccc1)Oc1ccc(Cl)cc1,28%,-1%,2%,-8%,?,0%
CCOc1cccc(CC(=O)NCc2ccc3c(c2)CCN3C(=O)c2cccc(C)c2)c1OCC,-51%,?,.,.,.,.
O=S(=O)(c1ccc(F)c(F)c1F)N1CCN(c2ncnc3sccc23)CC1,.,.,.,-2%,?,.
